# USP8 inh: inhibitors of human USP8 deubiquitinase; inhibition, % at 20 µM; P40818; 47,000 tested, 4.2% active; purified USP8, Ub-rhodamine cleavage fluorescence, 30 min
# USP17 block: blocks human USP17 ubiquitin-rhodamine cleavage. 47,000 tested, 6.5% active. purified USP17, Ub-rhodamine cleavage fluorescence, 3 h. A8MUK1. inhibition, % at 50 µM. AID 1645855
# USP10 block: blocks human USP10 ubiquitin-rhodamine cleavage. purified USP10, Ub-rhodamine fluorescence, 60 min. inhibition, % at 20 µM. 47,000 tested, 1.1% active. AID 1645856
# USP30 inh: blocks human USP30 ubiquitin-rhodamine cleavage; Q70CQ3; purified USP30, Ub-rhodamine cleavage fluorescence; inhibition, % at 25 µM; 47,000 tested, 5.3% active
# USP7 block: human USP7 deubiquitinase inhibition; 47,000 tested, 0.3% active; purified USP7, Ub-rhodamine cleavage fluorescence; inhibition, % at 20 µM; Q93009
# UCHL1 inh: inhibitors of human UCHL1 deubiquitinase. purified UCHL1, Ub-rhodamine cleavage fluorescence. P09936. inhibition, % at 20 µM. AID 1645859. 47,000 tested, 0.2% active
# Active calls of the source: *; i = inactive; . = no result given. Hits are enriched below; roughly 12% of the tested compounds scored in any of these assays. No stated cut-off is given here; in the data, active means inhibition above about 30%; inactive means the rest.
SMILES,USP8 inh,USP17 block,USP10 block,USP30 inh,USP7 block,UCHL1 inh
COc1ccc(CNC(=O)c2cnc(NCc3ccc(OC)cc3)nc2C)cc1,-10,-1,-5,-24,0,-9
O=C(/C=C/c1ccc(Br)cc1)Nc1cnc2ccccc2c1,49*,11,15,-1,10,3
Cc1ccc(CNC(=O)CCc2nc3sc4c(c3c(=O)[nH]2)CCC(C)C4)cc1 (centres undefined),-6,0,-1,-33,0,-2
COc1ccc(NC(=O)Cn2c(=O)n(CCCC(=O)NC3CCCC3)c(=O)c3cc(Cl)ccc32)cc1,-9,-4,11,-5,2,-1
COc1ccccc1NC(=O)c1cc(Br)cc(Cc2ccccc2)c1O,49*,25,17,13,-31,5
COc1cc(S(=O)(=O)N2CCC(c3nc4c(nnn4Cc4cccc(F)c4)c(=O)[nH]3)CC2)ccc1-n1cnnn1,-12,-17,-8,-35,8,-1
CCCN(CC(=O)Nc1ccccc1C)CC(=O)Nc1cccc2ccccc12,13,19,6,37*,3,6
Cc1cccc(NC(=O)Cn2c(-c3cnccn3)nc(C)c(C)c2=O)c1C,-100,38*,-2,76*,-4,-6
COc1cc(NS(=O)(=O)c2ccc3c(c2)CCCC(=O)N3)cc(OC)c1,-2,4,1,13,0,0
CC(C)Oc1ccc(S(=O)(=O)N2CCOCC2)cc1NCC(=O)Nc1ccc(C(C)(C)C)cc1,20,14,6,33*,10,11
Cc1cccc(O)c1-c1nc2c(-c3nc4c(C(=O)O)cccc4o3)cccc2o1,-12,47*,2,-8,11,7
COc1ccc(S(=O)(=O)N2CCOCC2)cc1NC(=O)C1Cc2ccccc2CN1C(=O)c1ccco1 (centres undefined),49*,-1,-5,-180,-11,-7
Cc1cccc(C(=O)N2CCc3cc(-c4nc(NC(=O)CN5CCCCCC5)sc4C)ccc32)c1,11,17,-5,-13,-8,1
O=C(Nc1cc(=O)[nH]c2nc(COc3ccccc3)nn12)c1ccc(Cl)cc1,35*,.,19,-137,6,1
COCCn1c(C)c(C)c(S(=O)(=O)c2ccccc2)c1NC(=O)c1ccccc1C,0,-10,0,-7,-20,-4
O=C(Cc1ccccc1)Nc1cc(-c2ccccc2)nn1C1CCS(=O)(=O)C1 (centres undefined),13,4,0,8,3,5
Cc1c(C)n(-c2ccccc2)c2ncn(CC(=O)Nc3cccc(F)c3)c(=O)c12,0,.,-1,10,-5,0
Cc1nnc(SCC(=O)Nc2ccc3[nH]c(=O)[nH]c3c2)n1Cc1ccccc1,-21,42*,-2,-1,1,2
COc1ccccc1C(=O)Oc1ccc(-c2ccc(C#N)cc2)cc1,1,49*,3,8,6,1
O=C(Cn1cccc1-c1nnc(-c2ccccc2)o1)Nc1cccc(F)c1,-1,-9,-9,-39,-3,-8
CC(C)c1ccc(NC(=O)c2ccc(C3Nc4ccccc4S(=O)(=O)N3)cc2)cc1 (centres undefined),-3,65*,10,51*,-13,-1
COc1ccc(NS(=O)(=O)c2ccc(C)c(NC(=O)COc3ccccc3F)c2)cc1,0,0,5,0,1,1
Cc1ccc(NC(=O)CSc2ccccc2C(=O)Nc2ccc3c(c2)NC(=O)C(C)O3)cc1 (centres undefined),37*,13,-8,-36,-1,-2
Cc1cc2cc(CNC(=O)Cc3ccc([N+](=O)[O-])cc3)ccc2[nH]1,-73,37*,0,21,-86,4
COc1cc2ccccc2cc1C(=O)Nc1ccccc1-c1nc2ccccc2[nH]1,10,0,6,1,11,8
SMILES,USP8 inh,USP17 block,USP10 block,USP30 inh,USP7 block,UCHL1 inh
NCCn1nc(C2CCN(C(=O)Cc3ccc(F)cc3)C2)c2cccnc21 (centres undefined),-6,18,-2,21,1,-2
Nc1nc(SCC(=O)NC2CCCCC2)[nH]c(=O)c1NC(=O)c1ccco1,-155,-13,-2,-5,3,0
Cn1cc(C(=O)Oc2ccc(C#N)cc2)c(C(F)(F)F)n1,3,0,-2,7,0,-1
CCCn1cnc2cc(-c3noc(CNC(=O)c4cccs4)n3)ccc21,33*,5,-2,23,6,0
Nc1ccc(NC(=O)c2cc3c(s2)CCC3)cc1[N+](=O)[O-],57*,58*,11,21,12,4
Cc1c(C(=O)OCCOc2ccccc2)[nH]c2c1C(=O)CC(c1ccc(F)cc1)C2 (centres undefined),7,-4,8,5,1,-4
O=C(CC1C(=O)N(Cc2ccccc2)c2nc3ccccc3n21)NCCc1ccccc1 (centres undefined),17,22,9,60*,3,3
Cc1nc2ccccc2n1CCNC(=O)c1ccc(C#N)cc1,-13,4,1,-5,-2,-1
CCN(CC)S(=O)(=O)c1ccc2[nH]c(=O)cc(C(=O)Nc3ccc4c(c3)OCO4)c2c1,60*,-23,16,-29,1,-1
O=C(CSc1nc(C(=O)O)c2ccccc2n1)c1ccc(Cl)cc1,10,16,4,24,0,-1
O=C(O)C1=C(c2ccccc2)S(=O)(=O)c2ccccc21,4,0,1,-5,0,0
O=C(C1CCN(S(=O)(=O)Cc2ccccc2F)CC1)N1CCCCC1,7,3,2,7,0,-1
CN1CC[C@@H]2[C@H]1C(=O)NC[C@H](CCC(=O)N1CCN(c3ccccn3)CC1)N2C,72*,-70,-2,26,-22,12
O=C(Cc1cccc2ccccc12)Nc1ccc2c(c1)NC(=O)CO2,3,19,13,30*,6,1
c1cncc(-c2cnc3sc(NC4CCCCC4)nn23)c1,22,35*,17,25,8,5
COc1ccccc1C(=O)N1CC2CN(S(=O)(=O)c3ccc(C)cc3)CC(C1)O2,5,-10,-6,-9,-2,-2
Cc1cc(C)nc(N2CCN(S(=O)(=O)N3CCOCC3)CC2)n1,7,-4,-1,6,-3,-2

# High-throughput results deposited in PubChem by Buhrlage Lab, Dana-Farber Cancer Institute and Novartis Institutes for BioMedical Research (Cambridge, Mass).
